Screening results from PubChem BioAssay.
Most compounds without a hit are left out; they make up all but 5.9% or so of the library.
HepG2 tox-1: qHTS for Inhibitors of TGF-b: Cytotox Counterscreen; HepG2 CAGA-GFP viability, ATP luminescence, 18 h; Potency, µM (top dose mostly 46.1 µM), without a hit: at the highest dose activity change, negative = cytotoxicity, usual class: cytotoxic; 410,000 compounds, 0.76% hits; AID 588856, 2011
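CellTiter-Glo luminescence gave cytotoxicity after 18 hours at 37 degrees C. The cells were HepG2 CAGA-GFP in 1% FBS DMEM, stimulated with 500 pg/mL TGF-beta after compound addition. %Activity was normalised to no-cell wells (complete cell-killing) and DMSO (no toxicity), and curves were fitted and classified.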
KB-3-1 tox: qHTS assay for MDR1-selective chemotherapeutics: Primary screen using the parental adenocarcinoma cell KB-3-1 | KB-3-1 viability, CellTiter-Glo ATP luminescence, 72 h | Potency, µM (top dose mostly 46.1 µM), usual class: cytotoxic | 400,000 compounds, 1.4% hits; further: on the % scale 0 is the no-effect control and ±100 the full control effect; nearly all actives have a fitted effect of over 60% in size
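Cytotoxicity measured as CellTiter-Glo luminescence after 72 h at 37 C. Compound titrations were pinned onto drug-naive KB-3-1 parental adenocarcinoma cells grown in DMEM with 10% FBS, and normalized data fitted to concentration-response curves.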
S2 tox: Viability Counterscreen for Primary qHTS for Inhibitors of ATXN expression. Potency, µM (titrated, usually from 56.7 µM), usual class: cytotoxic. 400,000 compounds, 0.49% hits. S2 cells (HEK-293 line with an ATXN2-luciferase reporter) viability, CellTiter-Fluor protease fluorescence, 24 h; further: nearly all actives have a fitted effect of over 40% in size
TGFb inhibitor: qHTS for Inhibitors of TGF-b. 410,000 compounds, 1.2% hits. HepG2 CAGA-GFP TGF-b/SMAD3 reporter, GFP fluorescence, 18 h; TGF-beta stimulated, 500 pg/mL final. Potency, µM (highest dose often 46.1 µM), without a hit: top-dose activity, negative = inhibition, hits mostly inhibitors; further: on the % scale 0 is the no-effect control and ±100 the full control effect; nearly all actives have a fitted effect of over 65% in size
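Cell-based qHTS in HEPG2 carrying a CAGA-GFP Smad reporter; compounds added before 500 pg/mL final TGF-beta, 18 h incubation at 37 degrees C, GFP fluorescence quantified per cell by imaging cytometry.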
KB-V1 MDR tox: qHTS assay for MDR1-selective chemotherapeutics: Primary screen using the drug-selected MDR subline cells KB-V1; KB-V1 MDR cells viability, CellTiter-Glo, 72 h; Potency, µM (top dose mostly 46.1 µM), hits mostly cytotoxic; 400,000 compounds, 3.4% hits; further: on the % scale 0 is the no-effect control and ±100 the full control effect; nearly all actives have a fitted effect of over 60% in size
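Compound-treated KB-V1 multidrug-resistant cells, 72 h, 37 degrees C; viability by CellTiter-Glo. Fitted qHTS curves give the values.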
ATXN2 expr inh: Primary qHTS for Inhibitors of ATXN expression; 360,000 compounds, 0.72% hits; HEK-293 ATXN2-luciferase reporter, luminescence, 24 h; Potency, µM (titrated, usually from 57 µM), without a hit: at the top dose activity change, negative = inhibition, hits mostly inhibitors; further: on the % scale 0 is the no-effect control and ±100 the full control effect; nearly all actives have a fitted effect of over 55% in size
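ATXN2-luciferase reporter cells (luciferase flanked by upstream and downstream ATXN2 gene portions) were treated 24 h at 37 °C with compounds at up to 57 uM. SteadyGlo luminescence gave expression; GF-AFC fluorescence gave viability.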
TGFb confirm: qHTS for Inhibitors of TGF-b: Confirmation of Cherry Picks | shares compounds with TGFb inhibitor | HepG2 CAGA-GFP TGF-b reporter, GFP fluorescence, 18 h; cells stimulated with TGF-beta, 500 pg/mL | Potency, µM (top dose mostly 46.1 µM), inactives show top-dose activity, negative = inhibition, hits mostly inhibitors | 1,600 compounds, 63% hits | AID 720534, 2013; further: on the % scale 0 is the no-effect control and ±100 the full control effect; nearly all actives have a fitted effect of over 65% in size
HepG2 tox-2: qHTS for Inhibitors of TGF-b: Cytotox Counterscreen for Cherry Picks. Potency, µM (series often up to 46.1 µM), without a hit: at the top dose activity, negative = cytotoxicity, actives largely listed as inhibitors. AID 720535, 2013. 1,600 compounds, 27% hits. shares compounds with TGFb inhibitor. HepG2 CAGA-GFP viability, ATP luminescence, 18 h; cells stimulated with TGF-beta, 500 pg/mL; further: on the % scale 0 is the no-effect control and ±100 the full control effect; nearly all actives have a fitted effect of over 70% in size
CCL64 TGFb inh: qHTS for Inhibitors of TGF-b: CCL64 Cells Orthogonal Assay for Cherry Picks; CCL64 CAGA-GFP reporter, TGF-b stimulated, GFP fluorescence, 18 h; 1,600 compounds, 41% hits; Potency, µM (doses to about 46.1 µM), without a hit: at the top dose activity, negative = inhibition, most hits filed as inhibitors; shares compounds with TGFb inhibitor; further: nearly all actives have a fitted effect of over 65% in size
TGFb COP inh: qHTS for Inhibitors of TGF-b: Hit Validation in HepG2 Cells using COP promoter. shares compounds with TGFb inhibitor. HepG2 COP-GFP TGF-b reporter, GFP fluorescence, 18 h; cells stimulated by added recombinant TGF-beta. Potency, µM (highest dose often 46.1 µM), inactives show at the top dose activity, negative = inhibition, actives largely listed as inhibitors. 1,600 compounds, 3% hits. AID 720537, 2013; further: nearly all actives have a fitted effect of over 70% in size
The depositor's hits bear a star. The call rests on the fitted dose curve; in most records, active means well fitted curve in the direction sought with a large enough effect; inconclusive means small, poorly fitted or top-dose-only effect, or another doubt; inactive means no such curve, though single readings can be large; an effect the other way counts as inactive or inconclusive. Potency means the concentration at half of the fitted maximal effect.

For CC(=O)c1cn(CC(=O)Nc2c(C)cccc2C)c2ccccc12 the results were HepG2 tox-1 -15.8%, KB-3-1 tox inconclusive, S2 tox inactive, TGFb inhibitor inconclusive, KB-V1 MDR tox inactive, ATXN2 expr inh -17.4%, TGFb confirm inconclusive, HepG2 tox-2 -10.1%, CCL64 TGFb inh -2.6% and TGFb COP inh -0.8%.
CCOC(=O)c1c(-c2cccs2)csc1N was read as HepG2 tox-1 -17.4%, KB-3-1 tox inactive, S2 tox inactive, TGFb inhibitor inconclusive, KB-V1 MDR tox inactive, ATXN2 expr inh 4.0%, TGFb confirm -7.6%, HepG2 tox-2 -2.3%, CCL64 TGFb inh 4.7% and TGFb COP inh -0.1%.
For COc1cccc(/C=C2/CCC(CN(C)C)C2=O)c1 (stereo not drawn) the results were HepG2 tox-1 -97.5%, KB-3-1 tox inconclusive, TGFb inhibitor 2.51µM*, KB-V1 MDR tox inconclusive, ATXN2 expr inh 13.4µM*, TGFb confirm 2.59µM*, HepG2 tox-2 5.8µM*, CCL64 TGFb inh 1.46µM* and TGFb COP inh inconclusive.
For Cn1c(C(=O)N2CCCC(C(=O)NCCCSC3CCCCC3)C2)cc2sccc21 (stereo not drawn) the results were HepG2 tox-1 -15.6%, KB-3-1 tox inactive, S2 tox inactive, TGFb inhibitor 12.6µM*, KB-V1 MDR tox 8.2µM*, ATXN2 expr inh -1.2%, TGFb confirm inconclusive, HepG2 tox-2 inconclusive, CCL64 TGFb inh inconclusive and TGFb COP inh 29.6%.
`CCC(C)n1ncn(-c2ccc(N3CCN(c4ccc(OC[C@H]5CO[C@](Cn6cncn6)(c6ccc(Cl)cc6Cl)O5)cc4)CC3)cc2)c1=O` (stereo partly drawn) gave S2 tox inactive and ATXN2 expr inh inconclusive.
`COc1ccccc1NC(=O)c1nc(S(=O)(=O)Cc2ccccc2)ncc1Cl` gave HepG2 tox-1 -39.7%, KB-3-1 tox 7.31µM*, S2 tox inconclusive, TGFb inhibitor 4.47µM*, KB-V1 MDR tox inconclusive, ATXN2 expr inh inconclusive, TGFb confirm 2.91µM*, HepG2 tox-2 5.8µM*, CCL64 TGFb inh 2.06µM* and TGFb COP inh 14.6µM*.
COc1cc2c(cc1NC(=O)COc1ccc(Cl)cc1)oc1ccccc12 was read as HepG2 tox-1 -3.5%, KB-3-1 tox inactive, S2 tox inactive, TGFb inhibitor 28.6%, KB-V1 MDR tox inconclusive and ATXN2 expr inh -2.0%.
O=C(NNC(=O)c1ccc([N+](=O)[O-])o1)c1ccccc1 was read as HepG2 tox-1 -26.1%, KB-3-1 tox inconclusive, S2 tox inconclusive, TGFb inhibitor 7.94µM*, KB-V1 MDR tox inconclusive, ATXN2 expr inh -24.0%, TGFb confirm 16.4µM*, HepG2 tox-2 18.4µM*, CCL64 TGFb inh 3.3% and TGFb COP inh 51.8%.
`C=C(C(=O)c1ccccc1)C(C)CC(=O)c1ccccc1` (stereo not drawn) gave HepG2 tox-1 -3.3%, KB-3-1 tox inactive, TGFb inhibitor 12.6µM*, KB-V1 MDR tox inactive, ATXN2 expr inh inconclusive, TGFb confirm 4.61µM*, HepG2 tox-2 14.6µM*, CCL64 TGFb inh 14.6µM* and TGFb COP inh -42.6%.
CCOC(=O)Cc1ccc(NC(=O)N2CCC(CN3CCCCCC3)CC2)cc1 was read as HepG2 tox-1 5.9% and TGFb inhibitor 3.9%.
O=C(N=Nc1c(O)[nH]c2ccc(Br)cc12)c1ccccc1-n1cccc1 was read as HepG2 tox-1 -22.4%, KB-3-1 tox 5.17µM*, TGFb inhibitor inconclusive, KB-V1 MDR tox 3.26µM*, ATXN2 expr inh inconclusive, TGFb confirm 7.31µM*, HepG2 tox-2 inconclusive, CCL64 TGFb inh 18.4µM* and TGFb COP inh 45.1%.
For O=C(COc1ccc(C(=O)c2ccccc2)cc1)NCc1ccc(F)cc1 the results were HepG2 tox-1 4.5%, KB-3-1 tox inconclusive, S2 tox inconclusive, TGFb inhibitor inconclusive, KB-V1 MDR tox inconclusive, ATXN2 expr inh -22.1%, TGFb confirm 9.2µM*, HepG2 tox-2 -14.0%, CCL64 TGFb inh inconclusive and TGFb COP inh -3.6%.
`NCCCn1c(C(=O)c2ccc(Cl)cc2)c2ccc(C(F)(F)F)cc2[n+]1[O-]` gave HepG2 tox-1 -46.3%, KB-3-1 tox inactive, S2 tox inactive, TGFb inhibitor 18.2%, KB-V1 MDR tox inactive and ATXN2 expr inh 4.7%.
`CCOc1ccccc1C1C2=C(COC2=O)Nc2cc3c(cc21)OCO3` (stereo not drawn) gave HepG2 tox-1 0.3%, KB-3-1 tox 1.16µM*, S2 tox inconclusive, TGFb inhibitor 7.08µM*, KB-V1 MDR tox 3.66µM*, ATXN2 expr inh 19.9%, TGFb confirm 3.26µM*, HepG2 tox-2 -23.3%, CCL64 TGFb inh 1.84µM* and TGFb COP inh -24.5%.
Screening O=C(Nc1nc(-c2ccccn2)cs1)c1ccc([N+](=O)[O-])o1 returned HepG2 tox-1 -58.0%, KB-3-1 tox inconclusive, S2 tox inconclusive, TGFb inhibitor 8.91µM*, KB-V1 MDR tox inactive, ATXN2 expr inh inconclusive, TGFb confirm 14.6µM*, HepG2 tox-2 16.4µM*, CCL64 TGFb inh inconclusive and TGFb COP inh 17.2%.
